# Data published in PubChem BioAssay AID1671190 (National Center for Advancing Translational Sciences (NCATS), 2021).
# Out of some 580,000 compounds screened, about 6,100 (1.1%) were called active. Roughly 15% stayed inconclusive and do not appear here. Calls follow the shape of the dose curve; as a rule, active = well fitted inhibition curve with a large enough effect; inconclusive = small, poorly fitted or top-dose-only effect, or another doubt; inactive = no such curve, though single readings can be large or run the other way. What follows is part of a selection rich in actives, with near analogues and random picks from the rest. A call without a number means that no potency is given here.
# Target: Polyunsaturated fatty acid lipoxygenase ALOX12 (Homo sapiens) (UniProt P18054)
# Assay: Primary qHTS assay for inhibitors of human arachidonate 12S-lipoxygenase (ALOX12): Round 2
# Details: purified 12hLO, xylenol orange hydroperoxide absorbance; series mostly up to 108 µM
# Procedure, shortened: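 Purified human 12hLO at 150 nM in 25 mM Hepes, 0.01% Triton X-100, pH 7.0, preincubated 15 min at room temperature with compound. Reaction started with 40 uM arachidonic acid, 30 min at room temperature. Hydroperoxide measured by Fe-xylenol orange, 573/405 nm absorbance ratio.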
# Potency is read from the fitted curve at half-maximal effect.
# Sequence of Polyunsaturated fatty acid lipoxygenase ALOX12 (Homo sapiens) (P18054 whole entry, looked up): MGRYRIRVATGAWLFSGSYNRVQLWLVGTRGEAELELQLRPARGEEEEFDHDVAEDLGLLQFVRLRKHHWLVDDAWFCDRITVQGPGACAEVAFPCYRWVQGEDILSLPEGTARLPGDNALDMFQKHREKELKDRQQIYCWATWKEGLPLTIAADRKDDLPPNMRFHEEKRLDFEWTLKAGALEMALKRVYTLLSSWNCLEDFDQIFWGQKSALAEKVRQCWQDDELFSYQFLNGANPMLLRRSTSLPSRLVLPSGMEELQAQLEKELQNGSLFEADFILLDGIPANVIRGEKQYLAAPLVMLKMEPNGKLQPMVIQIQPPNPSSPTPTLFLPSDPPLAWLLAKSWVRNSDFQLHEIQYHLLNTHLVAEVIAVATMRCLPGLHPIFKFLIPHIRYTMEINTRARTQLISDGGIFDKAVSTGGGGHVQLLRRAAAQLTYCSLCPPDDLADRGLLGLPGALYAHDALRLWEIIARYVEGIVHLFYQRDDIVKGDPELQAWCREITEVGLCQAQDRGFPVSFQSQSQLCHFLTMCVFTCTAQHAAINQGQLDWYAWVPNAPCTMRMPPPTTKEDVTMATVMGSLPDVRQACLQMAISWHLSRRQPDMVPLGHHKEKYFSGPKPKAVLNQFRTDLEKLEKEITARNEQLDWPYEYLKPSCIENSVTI
Structure (SMILES),Potency,"activity change, negative = inhibition"
Cc1noc(C)c1-c1cc(NCc2cccnc2)ncn1,31.6 µM (active),
O=C(Nc1cccc(Br)c1)c1csc2c1CCCC2,inactive,
Cc1cccc(NCC(=O)Nc2cc(Cl)ccc2-n2cncn2)c1C,inactive,
CC(C(=O)NC1CCS(=O)(=O)C1)N1C(=O)/C(=C/c2ccc(Cl)cc2)SC1=S (stereo not drawn),35.5 µM (active),
O[C@H]1C[C@H](c2ccc(Cl)cc2)N(Cc2cccs2)C[C@@H]1n1cc(C2CC2)nn1,44.7 µM (active),
Cc1cc(/C=N/n2cnnc2)c(C)n1-c1ccc2ncccc2c1,inactive,
COc1ccc(CN(C(=O)CSc2nnc(-c3ccc(OC)c(OC)c3)o2)c2ccc(F)cc2)cc1,inactive,
CCC(=O)NNC(=S)Nc1ccccc1,inactive,
Cc1c(Cl)cccc1NC(=O)COC(=O)c1nn(C)c(=O)c2ccccc12,inactive,
Cc1ccc(S(=O)(=O)N2CCN(Cc3cccc(C)c3O)CC2)cc1,inactive,
CNC(=O)c1cccc(NC(=O)c2cc(C3CC3)nc3ccccc23)c1,39.8 µM (active),
CC(=O)c1ccc(NC(=O)C(C)Sc2nnc(-c3ccco3)n2-c2ccccc2)cc1 (stereo not drawn),inactive,
CC1CCN(CCCNC(=O)c2cc(=O)c3ccccc3o2)CC1,inactive,
CC(OC(=O)c1cc2cc(F)ccc2s1)C(=O)N1CCNC1=O (stereo not drawn),inactive,
COc1ccc(Cl)cc1NC(=O)/C(C#N)=C/c1coc2ccc(Cl)cc2c1=O,inactive,
Cc1cc2cc(-c3c(C)noc3C)nc(NCc3cccnc3)c2o1,,42.9% [at 176 µM] (inactive)
O=S1(=O)CC(N2CCN(CCO)CC2)CN1Cc1cn(Cc2cccc(Cl)c2)nn1 (stereo not drawn),7.08 µM (active),
CCS(=O)(=O)N(C)CCCNC(=O)c1cn(C)c2ccccc12,inactive,
CCN(CC)CCCNC(=O)c1ccc2c(=O)n(Cc3ccc4c(c3)OCO4)c(=S)[nH]c2c1,39.8 µM (active),
CNC(=O)C(C)(C)N1CCC[C@H]1C(=O)N(C)Cc1ccccc1,inactive,
N#Cc1ccc(CN2C[C@@H]3C[C@H]2C(=O)Nc2ccccc2O3)cc1,inactive,
CN(CCCNC1CCC2(CCNCC2)CC1)c1ccccc1,10 µM (active),
CCc1ccc(NC(=O)N2CCCC(Cn3cnc4cccnc43)C2)cc1 (stereo not drawn),inactive,
CCc1nnc2sc(-c3cccc(NC(=O)Cc4ccccc4)c3)nn12,inactive,
CN(c1ccccc1)S(=O)(=O)c1ccc(NC(=O)COc2ccccc2)cc1,inactive,
COc1ccc(C)cc1NC(=O)NC(C(=O)N1CCc2ccccc21)C(C)C (stereo not drawn),inactive,

Structure (SMILES),Potency,"activity change, negative = inhibition"
O=C(Cc1csc(-c2ccccc2Cl)n1)Nc1nccs1,inactive,
N#Cc1c(-c2cccs2)nc(SCC(=O)c2ccc(Br)cc2)[nH]c1=O,7.08 µM (active),
Cc1ccccc1CN1CCCn2nc(C)c(-c3cccnc3N3CCOCC3)c21,28.2 µM (active),
COc1ccc(C(=O)/C(C#N)=C\c2ccccc2OC(F)F)cc1,inactive,
c1cc(CN2CCc3c(sc4ncnc(N5CCOCC5)c34)C2)ccn1,inactive,
O=S(=O)(c1cc(Cl)ccc1Cl)N1CCN(Cc2ccco2)CC1,inactive,
CCn1c(SCC(=O)Nc2ccccc2C(=O)NC2CC2)nnc1-c1ccoc1C,inactive,
CC[C@@H]1Cc2cc(O)ccc2C2=C1c1ccc(O)cc1C[C@H]2CC,50.1 µM (active),
COc1cc(/C=N/O)ccc1O,inactive,
CC1(C)Cc2ccccc2-c2[nH]c(=S)[nH]c(=O)c21,7.94 µM (active),
CC(C)CC1CCCN1 (stereo not drawn),inactive,
CN(c1ccccc1)c1cc(=O)c2ccnc(-c3ccc(CO)cc3)c2o1,inactive,
COc1cc(C2CC(=O)N3CN(Cc4ccccc4)CSC3=C2C#N)ccc1OCc1ccccc1 (stereo not drawn),14.1 µM (active),
Cc1ccsc1C(=O)NC1CCN(c2cnn(Cc3ccccc3)c(=O)c2)CC1,inactive,
O=C(Nc1ccccc1NS(=O)(=O)c1cccs1)c1ccc([N+](=O)[O-])cc1,inactive,
O=C(CCC1NC(=O)c2ccccc2NC1=O)NC1CCCCCC1 (stereo not drawn),inactive,
Cc1cc(CN2CCN(Cc3nc(C(C)(C)C)no3)CC2)no1,inactive,
Cc1cnc(C)n1CCN,inactive,
C/C(=N/NC(=O)c1ccc(Br)o1)c1ccc(C)o1,inactive,
CCN(CC)C(=O)Oc1ccc2c(C)c(-c3ccc(OC)cc3)c(=O)oc2c1,inactive,
Cc1cccc(Cn2c(=O)n(CCC(=O)NCCc3ccc(Cl)cc3)c(=O)c3sccc32)c1,inactive,
CN(CC(=O)Nc1ccc(Cl)cc1)C(=O)c1ccc(COc2ccccc2)cc1,inactive,
Cc1ccc(-n2c(=O)c3cccnc3n2CC(=O)Nc2ccc(F)cc2F)cc1C,inactive,
Cc1ccccc1-n1cnnc1SCC(=O)NC(C)c1cccc2ccccc12 (stereo not drawn),inactive,
Cc1cc(=O)oc2c(C)c(OC(C)C(=O)NCc3ccc(S(N)(=O)=O)cc3)ccc12 (stereo not drawn),inactive,
CC1CCCN(CC(=O)Nc2oc3ccccc3c(=O)c2-c2ccccc2)C1 (stereo not drawn),inactive,

Structure (SMILES),Potency,"activity change, negative = inhibition"
CC1(OC(=O)C2CCCC2)C(=O)C=C2C=C(c3ccc(C#N)cc3)OC=C2C1=O (stereo not drawn),10 µM (active),
Cc1noc(-c2ccc(OC(F)(F)F)cc2)c1C(=O)NCc1ccc2c(c1)OCO2,inactive,
COc1c(I)cc(Br)cc1/C=C/C(=O)O,inactive,
O=C(Nc1ccc2nc(N3CCCC3)sc2c1)c1ccc(F)cc1,inactive,
O=C(NC1CCCC1)c1csc(C(O)c2cccc(Cl)c2)n1 (stereo not drawn),inactive,
Cc1ccc(CSc2nsc(C)c2C#N)cc1,inactive,
Cc1[nH]c2ccccc2c1C(=O)C(=O)NC(C)CCc1ccccc1 (stereo not drawn),inactive,
C=CCSc1nc2c(c(=O)[nH]c(=O)n2C)n1Cc1cccc(C)c1,inactive,
C=CCn1c(-n2nc(CC)cc2CC)nc2c1c(=O)n(C)c(=O)n2C,inactive,
O=S(=O)(c1ccc2nc(N3CCN(c4cccc(Cl)c4)CC3)ccc2c1)N1CCCCC1,inactive,
Cn1c(=O)[nH]c(=O)c2c1nc(SCCO)n2Cc1ccc(Cl)cc1,inactive,
CCC(=O)Nc1cccc(C(=O)OCc2cc(=O)n3nc(CC)sc3n2)c1,inactive,
O=C(Nc1ccc(F)c(F)c1)c1nc2ccccc2nc1N1CCOCC1,inactive,
CCOc1cc(C2c3c(-c4c(C)cc(C)cc4O)n[nH]c3C(=O)N2CCO)ccc1O (stereo not drawn),inactive,
COc1ccc(-c2cc(N3CCN(C(=O)c4cc(OC)cc(OC)c4)CC3)n[nH]2)cc1,inactive,
C=CCNC(=S)/N=c1/ccccn1Cc1ccccc1,44.7 µM (active),
CCC(=O)Nc1ccc2nnc(-c3ccc(C(=O)Nc4ccc(OC)cc4)cc3)n2c1,inactive,
COc1ccc(-c2nc3cnccn3c2NC2CCCCC2)cc1-c1cccc(Cl)c1,7.94 µM (active),
COc1ccc(NC(=O)ON=C2c3ccccc3-c3ccccc32)cc1,inactive,
CNC(=O)CNC(=O)c1n[nH]c(=O)c2ccccc12,inactive,
O=C1OC(C2CC2)c2cc3c(cc21)OCCO3 (stereo not drawn),inactive,
Cc1[nH]c2ccccc2c1C(=O)C(C)Sc1ccc2c(c1)OCCCO2 (stereo not drawn),14.1 µM (active),
O=C(O)c1ccc(S(=O)(=O)Nc2cc(F)ccc2OCC(F)(F)F)cc1,inactive,
Cc1ccc(NC(=S)Nc2ncccc2C)c(C)c1,8.91 µM (active),
O=C(NC1CCc2ccccc21)c1cc(COc2ccc3c(c2)OCO3)[nH]n1 (stereo not drawn),inactive,
O=C(Nc1cccnc1)[C@@H]1C[C@@H](c2ccc(F)cc2)N([S+](=O)([O-])c2ccccc2)C1,,10.5% [at 176 µM] (inactive)

Structure (SMILES),Potency,"activity change, negative = inhibition"
O=C(CSc1ccncc1)N1CCCC(O)(CN2CCCC2)C1 (stereo not drawn),25.1 µM (active),
Cn1c(=O)c2c(nc(CN3CCc4ccccc4C3)n2CCCc2ccccc2)n(C)c1=O,inactive,
CCOC(=O)CSc1nnc(CNC(=O)c2cccs2)n1-c1ccccc1,inactive,
Cc1nc2sccn2c(=O)c1S(=O)(=O)NCCc1ccccc1,inactive,
CCc1nc(Nc2ccc3nccnc3c2)c2oc3ccccc3c2n1,inactive,
Oc1ccccc1CN1C[C@H](O)C[C@H]1c1nc(Cc2ccc(F)cc2Cl)no1,inactive,
CC(C)C(=O)N1CCC2(CC1)OC(=O)N(Cc1ccccc1F)C2(C)c1ccccc1 (stereo not drawn),inactive,
CN(C)C(=O)C(NCCc1c[nH]c2ccccc12)c1ccccc1 (stereo not drawn),inactive,
Cc1ccc(-c2nn(-c3ccccc3)cc2/C=C2\SC(=S)N(CCCCCC(=O)O)C2=O)o1,31.6 µM (active),
CC(C)Nc1nc(N(c2ccccc2)c2ccccc2)nc(-n2ccnc2)n1,inactive,
CCNc1ncc(CN2CCN(c3cccc(C(F)(F)F)c3)CC2)cn1,inactive,
Cc1nc(-c2ccccc2Cl)sc1C(=O)NC1C=CS(=O)(=O)C1 (stereo not drawn),inactive,
COc1ccc(C(=O)NC(=S)NNC(=O)c2c(-c3ccccc3)noc2C)cc1,35.5 µM (active),
Cc1cccc(OCCn2c(CN3CCCCC3)nc3ccccc32)c1,inactive,
Cc1cc(/C=N/NC(N)=O)c(C)n1C1CCCCC1,inactive,
COC(=O)c1ccc(OCc2cccc(C#N)c2)c(OC)c1,inactive,
Cc1cccc(NC(=O)CSc2nc(-c3ccco3)cc(C(F)(F)F)n2)c1C,inactive,
Cc1ccccc1Nc1nc(C(=O)NCCCN2CCOCC2)cs1,inactive,
Cc1nc(C)c(C(=O)N2CCCC(C(=O)NCc3ccccc3)CCNC(=O)CC2)s1 (stereo not drawn),inactive,
Cc1ccc2cccc(NC(=O)c3ccccc3C)c2n1,inactive,
O=C1c2c(nc(COc3ccccc3)n2Cc2ccccc2)NCCN1Cc1cccc(Cl)c1,inactive,
Cc1ccc(CNCc2ccc3c(c2)OCO3)c(C)c1,44.7 µM (active),
Cc1c(C(=O)N2CCOC(C)C2)cnn1-c1ccc(F)cc1 (stereo not drawn),inactive,
Cc1ccc2cc(C)c(Nc3cccc(C)c3C)nc2c1,inactive,
CNC(=O)c1ccc(-c2nc(CN3CCN(S(=O)(=O)c4ccc(C)c(C)c4)CC3)c(C)o2)cc1,inactive,
